We go through 13 molecules from PubChem BioAssay (NCATS).

The target in test [1] is Aldehyde dehydrogenase, mitochondrial (Homo sapiens) (UniProt P05091). As to the kind of experiment: qHTS for Inhibitors of the Aldehyde Dehydrogenase Family (ALDH2) Validation screens (AID 2061302; active means well fitted inhibition curve with a large enough effect; title and protocol of this record describe different tests;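 further: plate controls were DMSO vehicle for no effect and maximal DPI positive control response for full effect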). On the technique in general: qHTS replaces the single test concentration by a dilution series.
The target in test [2] is Retinaldehyde dehydrogenase 3 (Homo sapiens) (UniProt P47895). As to the kind of experiment: qHTS for Inhibitors of the Aldehyde Dehydrogenase Family (ALDH1A3) Primary screen (AID 2061315).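 Further: plate controls were DMSO vehicle for no effect and reference inhibitor for full effect.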
Test [3] is described as follows: BET inhibitor-based combinations targeting novel dependencies in MECOM-rearranged (r) AML: SET-2 cell line (AID 2202231). Further: nearly all actives have a fitted effect of over 35% in size. Further: potency means the concentration at half of the fitted maximal effect.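 On viability: plate controls were DMSO treated cells for no effect and wells without cells for full effect.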 The following applies: SET-2 AML cells viability, CellTiter-Glo luminescence, 48 h; viability: stronger effect = lower value, concentration not given here. Summed up: (§1)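 Viability of cells (500 per well) is scored by luminescent CellTiter-Glo at 48 hr post-dosing. Eleven-point titrations are normalized to DMSO and empty controls and reduced to AUC values.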
On the technique in general: In ATP-based viability assays light output follows the ATP content of the culture.

Test [4] in a line: BET inhibitor-based combinations targeting novel dependencies in MECOM-rearranged (r) AML: OCI-AML3 cell line (AID 2202232). Further: nearly all actives have a fitted effect of over 35% in size. Further: potency means the concentration at half of the fitted maximal effect. The note with it: Potency: OCI-AML3 viability. In short, it runs like this:
as §1

The nature of test [5]: BET inhibitor-based combinations targeting novel dependencies in MECOM-rearranged (r) AML: MV-4-11 cell line (AID 2202233). Further: nearly all actives have a fitted effect of over 45% in size. Further: potency means the concentration at half of the fitted maximal effect. Summed up:
(§2)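 Using pin-tool transfer, drugs were added in 11 doses to cells (500/well), incubated 48 hr, and assessed with CellTiter-Glo. Z-AUC is a mean-centring transformation applied separately to each screened line.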

Test [6] can be described thus: BET inhibitor-based combinations targeting novel dependencies in MECOM-rearranged (r) AML: UCSD-AML1 cell line (AID 2202235). Further: nearly all actives have a fitted effect of over 40% in size. Further: potency means the concentration at half of the fitted maximal effect. In short, it runs like this: as §2
A short description of test [7]: BET inhibitor-based combinations targeting novel dependencies in MECOM-rearranged (r) AML: AML-191 cell line (AID 2202236; further: nearly all actives have a fitted effect of over 35% in size; further: potency means the concentration at half of the fitted maximal effect). In short, it runs like this: as §1
Test [8] can be described thus: BET inhibitor-based combinations targeting novel dependencies in MECOM-rearranged (r) AML: AML-194 cell line (AID 2202237; further: nearly all actives have a fitted effect of over 40% in size; further: potency means the concentration at half of the fitted maximal effect). Summed up: as §1
In test [9] the target is Retinaldehyde dehydrogenase 3 (Homo sapiens) (UniProt P47895). As to the kind of experiment: qHTS for Inhibitors of the Aldehyde Dehydrogenase Family (ALDH1A3) Validation screen (AID 2061312). Further: on the % scale 0 is the no-effect control and ±100 the full control effect; nearly all actives have a fitted effect of over 45% in size.
Test [10] in a line: BET inhibitor-based combinations targeting novel dependencies in MECOM-rearranged (r) AML: HNT-34 cell line (AID 2202234). Further: nearly all actives have a fitted effect of over 35% in size. Further: potency means the concentration at half of the fitted maximal effect. In short, it runs like this:
as §2

SMILES strings stand for the structures. Inconclusive results are not listed. A number with no mark means an inactive call. Active and inactive are the calls of the source. Unless noted, the call rests on the fitted dose curve; in most records, active means well fitted curve in the direction sought with a large enough effect; inconclusive means small, poorly fitted or top-dose-only effect, or another doubt; inactive means no such curve, though single readings can be large; an effect the other way counts as inactive or inconclusive.

With `NC[C@H](O)c1ccc(O)c(O)c1`, the Potency entry in test [1], in test [2], in test [4], in [5], in test [6] and in test [7] was “inactive” each time. For the same molecule, the Potency entry in test [8] was “inactive”. For the same molecule, in test [3], the viability – broadly, a read-out of living cells in per cent, often relative to untreated cells – is 116%.
For the molecule `Cn1cnc2c1c(=O)[nH]c(=O)n2C`, the Potency entry in [1], in [9], in test [4], in [5], in test [10] and in [6] was “inactive” throughout. For the same molecule, the Potency result in test [7] and in test [8] was “inactive” each time. Further, the viability in test [3] was 114%.
For `O=C1c2ccccc2-c2n[nH]c3cccc1c23`, the Potency entry in test [1] and in [9] was “inactive” throughout. The Potency is 4.68 µM (active) in test [4], 3.32 µM (active) in test [5] and 13.2 µM (active) in test [10].
With `O=C(NOCC1CC1)c1cc(Br)c(F)c(F)c1Nc1ccc(I)cc1Cl`, the Potency result in test [1] and in test [9] was “inactive” throughout.
For `CC(C)(Oc1ccc(CCNC(=O)c2ccc(Cl)cc2)cc1)C(=O)O`, the Potency entry in test [1] and in test [9] was “inactive” in each case.
Regarding `CN(C)CCC=C1c2ccccc2C=Cc2ccccc21`, the Potency entry in test [1], in [9] and in test [6] was “inactive” in each case. The Potency in test [4] and in [10] was 16.6 µM (active) throughout.
For the molecule `CN1C2CCC1CC(OC(=O)C(CO)c1ccccc1)C2` (stereo not given), the Potency entry in test [1], in test [9], in test [5], in test [10], in test [6] and in test [7] was “inactive” throughout. Moreover, the Potency result in test [8] was “inactive”.
With `N=C(N)c1ccc(OCCCCCOc2ccc(C(=N)N)cc2)cc1` (tested in a mixture with another compound), the Potency entry in test [1] and in test [9] was “inactive” throughout.
On to `CN[C@H]1CC[C@@H](c2ccc(Cl)c(Cl)c2)c2ccccc21`, for which the Potency entry in [1] and in test [9] was “inactive” each time. Moreover, the Potency was 13.2 µM (active) in test [4] and 18.6 µM (active) in test [7].
For the molecule `CC1=C(C(=O)O)N2C(=O)[C@@H](NC(=O)C(N)C3=CCC=CC3)[C@H]2SC1` (stereo not given in full), the Potency entry in [1] and in [9] was “inactive” throughout.
Turning to `CCC1(C)CC(=O)NC1=O` (stereo not given), the Potency entry in [1], in [9], in [4], in test [5], in test [10] and in [6] was “inactive” throughout. The Potency result in [7] and in test [8] was “inactive” throughout. Moreover, in test [3], the viability was 115%.
Consider `O=c1[nH]cnc2[nH]ncc12`, for which the Potency result in test [1], in [9], in [6], in test [7] and in [8] was “inactive” throughout. In addition, the viability in test [3] was 124%. Moreover, the Potency in test [10] is 0.0013 µM (active).
As for `O=C1c2c(O)ccc(O)c2C(=O)c2c(NCCNCCO)ccc(NCCNCCO)c21`, the Potency entry in test [1] was “inactive”. Also, the Potency is 0.742 µM (active) in [3]; 0.209 µM (active) in test [4]; 0.0742 µM (active) in test [5]; 0.132 µM (active) in [10]; 0.148 µM (active) in [6]; 0.372 µM (active) in test [7]. The Potency in [8] was 0.372 µM (active).
